Experimental data: PubChem BioAssay (NCATS)
Results filed as inconclusive are left out. Values without a mark were called inactive. Activity calls are given as the source filed them. The call rests on the fitted dose curve; in most records, active means well fitted curve in the direction sought with a large enough effect; inconclusive means small, poorly fitted or top-dose-only effect, or another doubt; inactive means no such curve, though single readings can be large or run the other way.
On the % scale 0 is the no-effect control and ±100 the full control effect; potency means the concentration at half of the fitted maximal effect.

Test: qHTS for Inhibitors of the vitamin D receptor (VDR): Hit Validation using a Texas Red Assay (AID 602201)
Settings: VDR coregulator binding, Texas Red fluorescence polarization, agonist-bound VDR ligand-binding domain; series mostly up to 57.1 µM; activity, negative = inhibition: at the top concentration
Description: The vitamin D receptor (VDR) is a ligand-activated transcription factor and is partially responsible for the regulation of the endocrine system. This includes the transcriptional regulation of genes involved in the production of the parathyroid hormone (PTH) and the regulation of the blood calcium level. High levels of PHT can cause hypercalcemia in the case of primary and tertiary hyperparathyroidism. The VDR-mediated gene regulation, activated by its ligand 1,25-dihydroxyvitamin D3 (1,25-(OH)2D3), is governed by the recruitment of coactivators. Our hypothesis is that small molecules, with the ability to inhibit the interaction between VDR and certain coactivators, are able to selectively modulate VDR-mediated transcription. Our long term objective is the application these VDR-coactivator inhibitors to study the role of VDR-coactivator binding for specific VDR regulated genes. Ultimately, these molecules can be developed into new treatments for hypercalcemic hyperparathyroidism. No small molecule or non-peptide inhibitors are known for the VDR-coactivator interaction.
In a collaboration between the University of Wisconsin, Milwaukee and the NIH Chemical Genomics Center (NCGC) a HTS-compatible enzymatic assay was developed. The assay uses fluorescence polarization as its read-out to measure the inhibition between VDR and coregulator peptide SRC2-3 exerted by small molecules. This assay was used to screen the NIH Molecular Libraries Small Molecule Repository (MLSMR). The HTS assay detects polarization at 665 nm emitted by the Alexa Fluor 647 dye. This validation assay detects polarization of the emission from Texas-Red at 615 nm.
NIH Chemical Genomics Center [NCGC]
NIH Molecular Libraries Probe Centers Network [MLPCN]
Assay Submitter (PI): Alexander Arnold, University of Wilwaukee
Four microliter of either 1.5 uM VDR-LBD, […], and 7 nM Texas Red (all final concentrations) in columns 1, 2, and 5 to 48 or 7 nM Texas Red in columns 3 and 4 are dispensed into black medium-binding solid bottom Greiner plates. Both solutions are kept at 4 deg C and protected from light and dispensed using a Kalypsys dispenser. Then 23nl of compounds and controls are added with Kalypsys pintool. The control is 26.5 mM CBT358 (final concentration of 151 uM) and the compounds' final range in concentration is 457 nM - 114 uM. Plate is centrifuged at 1000 RPM for 15 seconds to remove any residual bubbles. The plate is then incubate at ambient room temperature for 2 hours. It is then read on the Envision for a fluorescent polarization read-out (Ex 595 nm/Em 615 nm)
With `O=C(NC1(O)C(=O)c2ccccc2C1=O)c1ccccc1` the Potency was 6.31 µM (active).
For `Cc1ccc(C(=O)/C=C/c2cc(Br)cc(Br)c2O)o1`, the “activity, negative = inhibition” value was -12.8%.
In the case of `Cc1[nH]n(-c2ncc(-c3ccccc3)s2)c(=O)c1C(c1ccc(Cl)cc1)C(C#N)C#N` (stereo not given), the “activity, negative = inhibition” value is reported as 8.57%.
In the case of `CC1=NOC(=O)/C1=C\c1ccc(-c2ccc(Br)cc2)o1`, the Potency is reported as 3.16 µM (active).
In the case of `CCOC(=O)COc1ccc(Br)cc1/C=C/c1[nH]c(=O)[nH]c(=O)c1[N+](=O)[O-]`, the “activity, negative = inhibition” value is reported as 21.7%.
In the case of `CC1=NOC(=O)/C1=C\c1ccc(-c2ccccc2Br)o1`, the “activity, negative = inhibition” value is reported as -1.62%.
With `COc1ccc(S(=O)(=O)Nc2cc(SCC(=O)O)c(O)c3ccccc23)cc1` the Potency was 3.55 µM (active).
For `O=C1ON=C(c2ccccc2)/C1=C/c1ccc(-c2ccccc2[N+](=O)[O-])o1`, the Potency was 4.47 µM (active).
In the case of `Cc1[nH]n(-c2ncc(-c3ccccc3)s2)c(=O)c1C(c1ccc(Br)cc1)C(C#N)C#N` (stereo not given), the “activity, negative = inhibition” value is reported as 24.5%.
For `COc1ccc(-c2cc(N)n(S(=O)(=O)c3c(F)c(F)c(F)c(F)c3F)n2)cc1OC`, the Potency was 20 µM (active).
With `COc1ccc2c(c1)Cc1sc(NC(=O)c3cccc(C)c3)nc1-2` the Potency was 10 µM (active).
For `O=S(=O)(Nc1cc2nc3ccccc3nc2n1Cc1ccccc1)c1ccc(Cl)cc1`, the “activity, negative = inhibition” value was -0.582%.
With `COc1cc(/C=C2/C(=O)c3cccc([N+](=O)[O-])c3C2=O)c(Br)cc1O` the “activity, negative = inhibition” value was 4.56%.
With `COc1cc([N+](=O)[O-])ccc1-c1ccc(/C=C2\C(=O)ON=C2c2ccccc2)o1` the Potency was 3.16 µM (active).
For `O=C(NC1(O)C(=O)c2ccccc2C1=O)c1c(Cl)cccc1Cl`, the Potency was 3.98 µM (active).
With `Cc1oc2c(c1C(=O)c1ccccc1)C(=O)C(=O)c1ccccc1-2` the Potency was 3.98 µM (active).
In the case of `CC1=C(CO)C(=O)OC([C@@H](C)C2CC[C@H]3C4C[C@H]5O[C@]56[C@@H](O)C=CC(=O)[C@]6(C)C4CC[C@]23C)C1` (stereo not given in full), the Potency is reported as 11.2 µM (active).
For `CC(C)(C)c1ccc(-n2nc(C#N)c(Cl)cc2=O)cc1`, the Potency was 15.8 µM (active).
With `O=C(O)c1cc(Nc2cc(Cl)c3nonc3c2[N+](=O)[O-])ccc1O` the “activity, negative = inhibition” value was -7.01%.
With `O=C1C(Cl)=C(NS(=O)(=O)c2ccc([N+](=O)[O-])cc2)C(=O)c2ccccc21` the “activity, negative = inhibition” value was 1.09%.
With `CC1=NN(c2cccc(C(=O)O)c2)C(=O)/C1=C\C=C/c1ccccc1` the Potency was 5.62 µM (active).
For `Cc1ccc(/C(O)=C2/C(=O)C(=O)OC2c2ccc(Cl)cc2)cc1` (stereo not given), the Potency was 7.08 µM (active).
In the case of `O=C(NNc1cc(Br)c(O)c(Br)c1)c1ccccc1`, the Potency is reported as 25.1 µM (active).
In the case of `O=[N+]([O-])c1c(Nc2ccccn2)cc(Cl)c2nonc12`, the “activity, negative = inhibition” value is reported as -17.4%.
In the case of `O=C(O)c1ccc2c(c1)C(=O)N(c1ccc(/C=C/C(=O)c3ccccc3)cc1)C2=O`, the “activity, negative = inhibition” value is reported as 4.55%.
